Among all 420,000 compounds or so, about 50,000 (12%) were called active. Where a call stands in place of a potency, no number is given. Not shown: some 26% with an inconclusive outcome. The sample holds actives, similar compounds and a random draw of the others, so the mix is not that of the screen. Values without a mark were called inactive. The call rests on the fitted dose curve; in most records, active means well fitted inhibition curve with a large enough effect; inconclusive means small, poorly fitted or top-dose-only effect; inactive means flat fitted curve, though single readings scatter.

The text below walks through data of PubChem BioAssay AID686979 (National Center for Advancing Translational Sciences (NCATS), 2013).
Potency means the concentration at half of the fitted maximal effect.

The nature of this test: qHTS for Inhibitors of human tyrosyl-DNA phosphodiesterase 1 (TDP1): qHTS in cells in presence of CPT. Further: nearly all actives have a fitted effect of over 55% in size. The following applies: chicken DT40 Tdp1-/-;hTDP1 cells + 20 nM CPT, ATP luminescence, 48 h; series mostly up to 46.2 µM. A digest of the protocol: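 Chicken DT40 Tdp1-/- cells complemented with human TDP1, 400 cells/well, exposed to compounds plus 20 nM camptothecin for at least 48 h at 37 C; viability read as ATP content by CellTiter-Glo luminescence.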
As to `CS(=O)(=O)Nc1ccc(C2=NN(S(C)(=O)=O)C(c3cccs3)C2)cc1` (stereo unspecified), the Potency result is “inactive”.

Regarding `Cc1nc2ccccc2cc1O`, the Potency entry is “inactive”.

As for `CCCCCCNCCn1cnc2c(N)ncnc21`, the Potency entry is “inactive”.

In the case of `O=C(Cn1ncc2c3ccccc3n(Cc3ccccc3)c2c1=O)NCc1ccccn1`, the Potency entry was “inactive”.

Regarding `NC1=NC2(CCCCC2)N(c2ccc(F)cc2F)C(N)=N1`, the Potency result was “inactive”.

On to `COc1ccc(N(CC(=O)NCCSCc2cccc(Cl)c2)S(C)(=O)=O)cc1`, for which the Potency result was “inactive”.

Consider `CCOC(=O)N1CCN(S(=O)(=O)c2ccc3c(c2)C(C)C(=O)N3)CC1` (stereo unspecified), for which the Potency entry is “inactive”.

Turning to `CC1(C)Cc2ccccc2-c2nnc(-c3cccc(O)c3)n21`, the Potency result is “inactive”.

As to `COc1ccc(C2=NS(=O)(=O)N(C)C(C(=O)N3CCCCC3)=C2)cc1`, the Potency entry was “inactive”.

For the compound `Cc1cccc(N2C(=O)c3ccc(C(=O)Nc4cccc(C(=O)O)c4)cc3C2=O)c1`, the Potency entry was “inactive”.

With `C#CCOCCOCCOCCNc1nc(N2CCN(C(=O)C([C@@H](C)CC)n3cc(C(N)COC(=O)C(F)(F)F)nn3)CC2)nc(N2CCN(C(=O)[C@H](Cc3ccc(O)cc3)n3cc(C(N)[C@H](C)CC)nn3)CC2)n1` (stereo partly specified), the Potency result was “inactive”.

With `CC(=O)c1ccc(S(=O)(=O)NCCC(=O)N2CCN(c3ccccn3)CC2)cc1`, the Potency entry was “inactive”.

For the compound `COc1cc(C(=O)N2CCN(C(=O)COc3cccc(C)c3)CC2)cc(OC)c1OC`, the Potency entry is “inactive”.

Regarding `Cc1cccc(C)c1NC(=O)C(Cl)C(=O)c1ccccc1` (stereo unspecified), the Potency was 5.17 µM (active).

In the case of `Cc1ccc(SCC(=O)N2CCN(c3ccc(F)cc3)CC2)cc1`, the Potency entry is “inactive”.

In the case of `Cc1cc2oc(=O)cc(CN(C)Cc3ccccc3)c2cc1Cl`, the Potency result was “inactive”.

Regarding `COc1ccc(C2(O)C(=O)Nc3ccccc32)cc1` (stereo unspecified), the Potency entry was “inactive”.

For the compound `CC1=C(C)CC2C(=O)N(c3cccc4ccccc34)C(=O)C2C1` (stereo unspecified), the Potency was 18.4 µM (active).

Take `CCCN(CCC)C(=S)Nc1cc(C(=O)OC)ccc1C(=O)OC`: the Potency was 18.4 µM (active).

Take `O=C(CSc1nc2c(c(=O)[nH]1)CN(Cc1ccc(F)cc1)CC2)Nc1ccccc1Cl`: the Potency entry was “inactive”.

As for `CCOC(=O)c1c(-c2ccccc2)oc2ccc(OCC(=O)NN)cc12`, the Potency entry was “inactive”.

Turning to `CC1CCCN(S(=O)(=O)c2ccc(C(=O)Nc3nnc(-c4ccncc4)o3)cc2)C1` (stereo unspecified), the Potency was 11.6 µM (active).

Take `CCC(C)N(C(=O)CSc1nnnn1-c1ccccc1OC)C1CCS(=O)(=O)C1` (stereo unspecified): the Potency result was “inactive”.

For `Cc1ccnc(SC2CC(=O)N(c3ccccc3)C2=O)n1` (stereo unspecified), the Potency result is “inactive”.

For `Cc1ccc(NC(=O)c2oc(=O)c3ccccc3c2-c2ccccc2)c(C)c1`, the Potency is 23.1 µM (active).

Consider `Cc1nc(-c2ccc(F)cc2)c(CC(=O)Nc2cccc(S(=O)(=O)N3CCOCC3)c2)s1`, for which the Potency entry was “inactive”.

On to `COc1cccc(CNS(=O)(=O)c2cc3c(cc2C)n(C)c(=O)c(=O)n3C)c1`, for which the Potency result was “inactive”.

`Cc1c(C(=O)OCC(=O)N2CCCC2=O)oc2ccccc12`: the Potency result is “inactive”.

Consider `CSCCC(NC(=O)c1ccco1)C(=O)Nc1cc(C)ccn1` (stereo unspecified), for which the Potency result is “inactive”.

For `CC=CCn1c(SCCCc2ccccc2)nc2c1c(=O)[nH]c(=O)n2C`, the Potency is 20.6 µM (active).

Regarding `CN(C)S(=O)(=O)c1ccc(NC(=O)COC(=O)c2n[nH]c3ccccc23)cc1`, the Potency is 14.6 µM (active).

`O=C(COC(=O)c1ccc(Oc2ccccc2)cc1)Nc1nnc(-c2ccccc2)o1`: the Potency result is “inactive”.

For the compound `O=C(NNC(=S)NC1CCCCC1)c1ccccc1Cl`, the Potency result is “inactive”.

With `Cc1c(/C=N\NC(=O)c2cc3ccccc3o2)c2ccccc2n1C`, the Potency was 3.66 µM (active).

`COc1ccc(CCNC(=O)/C(C#N)=C2\N=C(NC(=O)c3cccs3)c3ccccc32)cc1`: the Potency was 10.3 µM (active).

In the case of `CN(Cc1ccco1)c1cc(-c2ccccc2C(F)(F)F)ncn1`, the Potency result was “inactive”.

As to `CCc1ccccc1NC(=O)c1cc(-c2ccc3c(c2)OCO3)on1`, the Potency result was “inactive”.

As to `CCOc1ccc(N2CC(C(=O)NCCN3C(=O)S/C(=C\c4cccnc4)C3=O)CC2=O)cc1` (stereo unspecified), the Potency result is “inactive”.

On to `Cc1cc(-c2n[nH]c(=S)n2/N=C/C(Br)=C/c2ccccc2)n[nH]1`, for which the Potency is 1.64 µM (active).

For the compound `O=[N+]([O-])c1cc(S(=O)(=O)NCCc2ccccn2)ccc1Cl`, the Potency entry is “inactive”.

With `C#CCOCCOCCOCCNc1nc(N2CCN(C(=O)Cn3cc(CCO)nn3)CC2)nc(N2CCN(C(=O)Cn3cc(CCCN=C(N)N)nn3)CC2)n1`, the Potency entry was “inactive”.

As for `COc1ccc(CCNC(=O)COc2ccc3c(c2)OCO3)cc1`, the Potency entry is “inactive”.

Consider `O=C(NCc1ccncc1)C(=O)NCc1ccco1`, for which the Potency result is “inactive”.

For the compound `COc1cc(=O)n2c(c1C(=O)N(C)Cc1nonc1C)CCN(C(=O)c1ccc(C)cc1C)CC2`, the Potency entry was “inactive”.

With `Cc1cccc(C(=O)OCC(=O)Nc2sccc2C(N)=O)c1C`, the Potency entry is “inactive”.

Consider `O=C(c1c(Cl)cccc1Cl)N1CCN(c2cccc3[nH]ccc23)CC1`, for which the Potency result is “inactive”.

Take `CCCn1c(NCc2ccccc2F)nc2ccccc21`: the Potency entry was “inactive”.

`Cn1c(C(=O)O)ccc1S(=O)(=O)N(Cc1ccccc1)Cc1ccccc1`: the Potency entry is “inactive”.

For the compound `N#Cc1c(NC(=O)C2CCCO2)sc2c1CCCCC2` (stereo unspecified), the Potency result was “inactive”.

For the compound `CCn1c(O)c(N=NC(=O)c2cccc(S(=O)(=O)N3CCCCC3)c2)c2ccccc21`, the Potency is 14.6 µM (active).

Consider `COC(=O)CSc1snnc1-c1ccc(Cl)c(Cl)c1`, for which the Potency entry was “inactive”.

For the compound `Cn1nnnc1SCc1cc(=O)[nH]c2ccccc12`, the Potency result is “inactive”.

For `O=C(CCc1nc(CN2CCN(S(=O)(=O)c3ccc(F)cc3)CC2)no1)N1CCCCC1`, the Potency entry is “inactive”.

In the case of `COc1ccc(-c2nn(-c3ccccc3)cc2/C=N/Nc2ccccn2)cc1OC`, the Potency was 7.31 µM (active).

As for `COc1ccc(OC)c(/C=N/NC(=O)c2ccc[n+](CC(=O)c3ccccc3)c2)c1`, the Potency result is “inactive”.

With `Oc1c(Cl)cc(Cl)cc1/C=N/c1ncn[nH]1`, the Potency entry is “inactive”.

As for `Cc1ccc(C(CNC(=O)Nc2ccccc2)N2CCN(C)CC2)cc1` (stereo unspecified), the Potency result is “inactive”.

As to `COc1ccc(C2CC(c3cccs3)Nc3nnnn32)cc1` (stereo unspecified), the Potency entry was “inactive”.

With `COc1cccc(-c2nc3cc(C)ccc3o2)c1`, the Potency entry was “inactive”.

For `CC(C)CCNC(=O)C(C)N(C(=O)Cn1nnc(-c2ccc(F)cc2)n1)C1CCCC1` (stereo unspecified), the Potency entry was “inactive”.

Take `O=C(CN1CCN(CC(=O)Nc2ccc3c(c2)OCO3)CC1)Nc1ccc(F)cc1`: the Potency entry was “inactive”.

For `Cc1cccc(CNC(=O)c2cnn(-c3nccc(-c4ccccc4F)n3)c2C2CC2)n1`, the activity change, negative = growth inhibition was -0.952% [at 9.04 µM].

On to `CSCC(NS(=O)(=O)c1ccc(C)cc1)C(=O)O` (stereo unspecified), for which the Potency entry was “inactive”.

As for `COc1ccc(-n2nc(C(=O)NCC(=O)N3CCC(C(N)=O)CC3)c3ccccc3c2=O)cc1OC`, the Potency result is “inactive”.

For `CCOC(=O)c1sc(=S)n(-c2cccc(OC)c2)c1N`, the Potency is 35.5 µM (active).

As for `CC(C)(C)C(=O)CSc1nc2ccccc2o1`, the Potency result was “inactive”.
